Bioassay records from PubChem.
Shown are actives, neighbours in structure and some others; about 11% of the full set was active somewhere.
G9a block: inhibitors of human histone lysine methyltransferase G9a; Q96KQ7; G9a H3K9 monomethylation, AlphaScreen, 2 h; Potency, µM (doses to about 102 µM), actives largely listed as inhibitors; actives 8.8% (n = 350,000); note: nearly all actives have a fitted effect of over 75% in size
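Signal arises when biotinylated H3K9 peptide, once monomethylated, bridges streptavidin donor and antibody-captured acceptor beads. Enzyme at 20 nM was preincubated 15 min with test compounds; peptide 500 nM and SAM 20 uM then reacted for 2 h.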
JMJD2A Tudor: JMJD2A Tudor domain (human) inhibition. O75164. AlphaScreen JMJD2A-Tudor / H3K4me3 peptide binding. Potency, µM (series often up to 114 µM), actives largely listed as inhibitors. actives 4.4% (n = 390,000). AID 504339; note: nearly all actives have a fitted effect of over 50% in size
Target sequence (O75164 whole entry, looked up, the tested form may be a part): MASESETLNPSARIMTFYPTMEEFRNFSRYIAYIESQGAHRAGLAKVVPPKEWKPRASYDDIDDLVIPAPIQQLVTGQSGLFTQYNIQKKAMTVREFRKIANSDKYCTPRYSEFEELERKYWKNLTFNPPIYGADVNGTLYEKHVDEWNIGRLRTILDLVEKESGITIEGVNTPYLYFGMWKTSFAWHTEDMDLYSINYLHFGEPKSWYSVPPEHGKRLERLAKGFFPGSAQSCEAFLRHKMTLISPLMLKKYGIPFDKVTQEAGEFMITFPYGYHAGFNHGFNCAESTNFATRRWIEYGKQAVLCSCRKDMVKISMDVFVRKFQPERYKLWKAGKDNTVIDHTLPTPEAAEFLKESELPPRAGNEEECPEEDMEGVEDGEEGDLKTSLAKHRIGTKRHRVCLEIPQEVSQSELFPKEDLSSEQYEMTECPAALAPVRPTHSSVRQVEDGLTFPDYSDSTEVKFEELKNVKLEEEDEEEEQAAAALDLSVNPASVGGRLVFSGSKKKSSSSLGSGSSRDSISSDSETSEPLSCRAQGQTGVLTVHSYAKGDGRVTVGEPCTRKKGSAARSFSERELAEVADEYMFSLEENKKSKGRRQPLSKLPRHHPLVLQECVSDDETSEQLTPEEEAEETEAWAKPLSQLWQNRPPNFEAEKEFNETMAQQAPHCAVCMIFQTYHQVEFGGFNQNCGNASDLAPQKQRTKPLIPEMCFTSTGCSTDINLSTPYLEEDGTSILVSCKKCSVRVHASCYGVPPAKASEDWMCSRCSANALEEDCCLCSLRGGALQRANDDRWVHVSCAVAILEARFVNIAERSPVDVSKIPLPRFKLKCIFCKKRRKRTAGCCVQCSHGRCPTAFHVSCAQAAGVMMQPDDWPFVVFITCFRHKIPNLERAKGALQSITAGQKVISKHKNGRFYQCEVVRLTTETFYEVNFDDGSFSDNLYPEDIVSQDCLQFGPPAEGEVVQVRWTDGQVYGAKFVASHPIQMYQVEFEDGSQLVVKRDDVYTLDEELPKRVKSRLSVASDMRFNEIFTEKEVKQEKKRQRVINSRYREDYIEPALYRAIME
HP1b chromo inh: HP1-beta chromodomain-methylated histone interaction inhibition. AlphaScreen HP1-beta / biotin-H3K9me3 peptide binding. AID 540317. actives 0.56% (n = 390,000). Potency, µM (top dose mostly 114 µM), actives largely listed as inhibitors. P83916; note: nearly all actives have a fitted effect of over 70% in size
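Compound inhibition of the preformed complex between 50 nM HP1-beta and 50 nM biotinylated H3K9me3 peptide was read by AlphaScreen. Buffer was PBS pH 7.4 with 0.01% Tween-20. Incubations ran 30 min at room temperature, with 10 ug/mL donor/acceptor beads.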
BAZ2B inh: blocks human BAZ2B. Q9UIF8. AlphaScreen BAZ2B-H3K14Ac peptide displacement. Potency, µM (doses to about 114 µM), usual class: inhibitors. actives 4.4% (n = 360,000). AID 504333; note: nearly all actives have a fitted effect of over 60% in size
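Compounds, titrated to a top concentration of 110 uM, were incubated 30 min at room temperature with preformed BAZ2B/acetyl-K14 H3 peptide complex (50 nM each). Proximity signal was measured by AlphaScreen after 20 min with beads.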
L3MBTL1 block: inhibitors of human L3MBTL1; AlphaScreen L3MBTL1–H3K9me1 peptide binding; Q9Y468; actives 0.66% (n = 230,000); AID 485360; Potency, µM (series often up to 57.1 µM), usual class: inhibitors; note: nearly all actives have a fitted effect of over 60% in size
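Read-out is AlphaScreen signal from streptavidin donor and nickel chelate acceptor beads (10 ug/mL final each) bridging L3MBTL1 (50 nM) and biotinylated K9-monomethylated H3(1-15) peptide (75 nM), after 30 min compound exposure at room temperature.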
PI5P4Ka inh: blocks human PI5P4K alpha kinase activity | P48426 | PI5P4Kalpha enzyme, ADP-Glo luminescence, 60 min; stronger effect = lower value | max response, % | actives 1.2% (n = 330,000); active = max response of -50% or lower; inconclusive = between -30% and -50%; inactive = -30% or higher; note: value at the top dose of about 77 µM
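PI5P4Kalpha ADP-Glo assay; 5 microM ATP final; 60 min RT reaction; HEPES pH 7.4/EGTA/CHAPS, 5% DMSO; controls lacking substrate or enzyme; luminescent end-point.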
Hits are given with their value; - = inactive; ? = inconclusive; . = no result given; [ ] = another dose, or the depositor's remark. Unless noted, calls come from the whole dose curve; as a rule, active = well fitted inhibition curve with a large enough effect; inconclusive = small, poorly fitted or top-dose-only effect; inactive = no such curve, though single readings can be large or run the other way.

SMILES	G9a block	JMJD2A Tudor	HP1b chromo inh	BAZ2B inh	L3MBTL1 block	PI5P4Ka inh
C=CCSc1nnc(NC(=O)c2nc(SCC)ncc2Cl)s1	7.9µM	-	-	-	.	.
Cc1cc(C(=O)Nc2c(C)nc3ccccn3c2=O)ccc1[N+](=O)[O-]	-	-	-	-	.	.
CN(Cc1ccco1)C(=O)c1c[nH]c2ccc(S(=O)(=O)Nc3ccc4c(c3)OCCO4)cc2c1=O	89µM	-	-	?	-	-
C#CCOCCOCCOCCNc1nc(N2CCN(C(=O)[C@H](Cc3ccc(O)cc3)n3cc([C@@H](N)C(C)CC)nn3)CC2)nc(N2CCN(C(=O)[C@H](CCCCN)n3cc([C@@H](N)CC(C)C)nn3)CC2)n1 (some centres undefined)	-	.	.	79.4µM	-	.
S=C(NCc1ccco1)Nc1cc(-c2ccccc2)[nH]n1	-	?	?	40µM	-	-
O=C(CC(c1cccs1)N1Cc2ccccc2C1=O)Nc1ccc(F)c(Cl)c1 (centres undefined)	-	-	-	-	.	.
Cc1ccccc1OC(=O)CSc1nnc(-c2ccc(F)cc2)o1	-	-	-	-	.	.
O=C(NCc1ccco1)C1CCN(Cc2ccc(F)cc2)CC1	31.6µM	50.1µM	?	50.1µM	.	-
CCC1=NN2C(=N)/C(=C\c3cccn3-c3ccc(Cl)cc3)C(=O)N=C2S1	-	-	-	?	.	-
O=C(Nc1ncc(S(=O)(=O)c2ccc([N+](=O)[O-])cc2)s1)c1cccnc1	50.1µM	-	-	-	.	-
CN(Cc1nc2ccccc2c(=O)[nH]1)Cc1nc2ccsc2c(=O)[nH]1	-	79.4µM	-	39.8µM	-	-
Cn1c(SCc2ccccc2Cl)nc2c([nH]c3ccccc32)c1=O	-	-	-	-	.	.
Cc1ccc(S(=O)(=O)Cc2sc3ccccc3[n+]2C)cc1	45µM	22µM	-	50µM	.	.
COc1cc(OC)cc(C(=O)NCc2n[nH]c(=S)n2-c2ccccc2OC)c1	1µM	10µM	-	-	-	.
O=C(Nc1c(C(=O)N2CCN(c3ccccc3)CC2)oc2ccccc12)c1ccco1	?	?	-	?	.	.
CCn1c(C)c(C)c2cc(C(=O)NCCc3cc(OC)c(OC)c(OC)c3)ccc21	?	?	-	45µM	.	.
CCOC(=O)N1CCC(NC(=O)CCCN2C(=O)CSc3ncccc32)CC1	-	-	-	-	.	-
COC(=O)c1scc(C)c1NC(=O)Nc1ccccc1	-	-	-	-	-	-
COCCn1c(=O)c(-c2ccc(Cl)cc2)nc2cnc(N3CCOCC3)nc21	-[0.501 µM]	.	.	.	.	.
O=C(c1ccc2c(c1)N(Cc1cccc(Cl)c1)C(=O)c1ccccc1S2=O)N1CCN(c2cccc(C(F)(F)F)c2)CC1 (centres undefined)	-	-	-	-	.	.
CCn1c(CC(=O)Nc2ccc(C)cc2)n[nH]c1=S	5.01µM	3.55µM	-	?	-	-
CSc1nc2c(c(=O)n1Cc1ccccc1)SC(C)C2 (centres undefined)	?	-	-	-	-	.
COc1ccc(-n2ncc3c(NCc4ccco4)ncnc32)cc1	44.7µM	?	-	?	-	.
CCCCc1nn2c(=O)cc(COC(=O)c3ccccc3NC(=O)C3CCCCC3)nc2s1	-	-	-	-	.	.
Cc1cc(=O)[nH]c(N/N=C/c2ccc(C)o2)n1	?	56.2µM	-	-	-	-
SMILES	G9a block	JMJD2A Tudor	HP1b chromo inh	BAZ2B inh	L3MBTL1 block	PI5P4Ka inh
COCC(C)n1c(C)cc(C(=O)CSc2ncccn2)c1C (centres undefined)	35µM	-	-	?	-	-
COc1ccc(NC(=O)Cn2nc(C)c3c(C)n(-c4ccccc4)nc3c2=O)cc1OC	?	-	-	-	.	.
Cc1ccc(CC(=S)N2CCOCC2)cc1	8.9µM	-	-	-	.	-
Cc1ccc(COC(=O)c2ccc(-c3nnn(Cc4ccc(C)cc4)n3)cc2)cc1	-	-	-	-	.	.
COc1ccc(/C=C2\SC(=S)N(CCC(=O)N(CCO)c3ccccc3)C2=O)cc1OC	-[2.33 µM]	-	-	-	.	-
O=C(Cc1cccc2ccccc12)Nc1ccc(N2CCOCC2)cc1	.	-	-	50µM	-	-
Cc1ccc(N=C2S/C(=C/c3cccc(OCC(=O)O)c3)C(=O)N2C)cc1C	-	?	-	?	.	-
COc1cccc2c1C(=O)c1c(O)c3c(c(O)c1C2=O)C[C@@](O)(C(=O)CO)C[C@@H]3O[C@H]1C[C@H](N)[C@H](O)[C@H](C)O1	22µM	-	-	35µM	-	-
CCCc1ccc(OC(C)c2nc(-c3ccc(-n4cccc4)cc3)no2)cc1 (centres undefined)	-	-	-	-	.	.
COc1ccc(NC(=O)C(C)NS(=O)(=O)c2ccccc2)cc1Cl (centres undefined)	-[12.7 µM]	-	-	-	-	-
COc1ccc(CCNC(=O)CCn2c(=O)c3ccccc3n(Cc3cc(C)ccc3C)c2=O)cc1OC	-	-	-	-	.	.
CCOC(=O)COc1ccc(C2NC(C(=O)O)CS2)cc1 (centres undefined)	?	7.9µM	?	56µM	-[11.4 µM]	-
Cn1c(-c2ccncc2)nc2ccccc21	-[0.501 µM]	-	-	-	-[2.29 µM]	-
CC(=O)c1ccc2cccc3c2c1N=CN3C	44.7µM	-	-	-	-	.
Cc1cc(C)cc(OCC(=O)N2CCC(c3nc4ccccc4o3)CC2)c1	-	-	-	-	.	.
CN(C)C1(CNC(=O)COc2ccc([N+](=O)[O-])cc2)CCCCC1	-	-	-	-	.	.
CCOC(=O)CSc1nc2cc(OC)c(OC)cc2cc1C#N	.	-	-	.	.	.
CCc1cccc2c(C(=O)COC(=O)c3ccc([N+](=O)[O-])s3)c[nH]c12	?	?	-	?	-	-
O=c1c2ccccc2nc(/C=C/c2cccnc2)n1CCc1ccccc1	50.1µM	17.8µM	-	35.5µM	.	-
Cn1cc(C(=O)N/N=C/C2=C(N3CCOCC3)C(=C\c3ccccc3)/CC2)ccc1=O	-	-	-	-	-	-
COc1ccc2c(c1)CC/C(=C\c1ccc(C)o1)C2=O	50µM	?	?	45µM	.	-
C#CCOCCOCCOCCNc1nc(N2CCN(C(=O)[C@H]([C@@H](C)CC)n3cc([C@@H](N)Cc4ccc(O)cc4)nn3)CC2)nc(N2CCN(C(=O)[C@H](Cc3ccc(O)cc3)n3cc([C@@H](N)CC(C)C)nn3)CC2)n1	?	14.1µM	-	56.2µM	-	-
NCC[C@H](O)C(=O)N[C@@H]1C[C@H](N)[C@@H](O[C@H]2O[C@H](CN)CC[C@H]2N)[C@H](O)[C@H]1O[C@H]1O[C@H](CO)[C@@H](O)[C@H](N)[C@H]1O	-[12.7 µM]	.	.	.	.	.
COc1ccc(N2C(=O)C(=O)/C(=C(/O)c3ccc(C)cc3)C2c2cccnc2)cc1 (centres undefined)	?	?	-	56µM	-	-
